Screening data from PubChem BioAssay.
YopH inh: blocks Yersinia enterocolitica YopH tyrosine phosphatase; fluorescence Ex485/Em525; inhibition, % (concentration not given with the values); 0.16% of 140,000 active; AID 898; in the data active = inhibition above about 50%
RmlC RmlD mix: RmlC/RmlD inhibition, mixture screen. 0.39% of 110,000 active. RmlC/RmlD coupled enzyme inhibition, 384-well mixture HTS. inhibition, % at 5.5 µM; in the data active = inhibition above about 30%, passing the limit was not always enough; inconclusive = no clear call, values can overlap the other calls
RmlCD artifact: shows fluorescent artifact in RmlC/RmlD assay, dose-response counter-screen; shares compounds with RmlC RmlD mix; RmlC/RmlD assay fluorescence artifact counter-screen; calls only; 96% of 360 active; AID 1696; call rule not given here;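 also: compound alone with no enzyme and no substrates present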
Hits are given with their value; . = inactive; ? = inconclusive; / = no result shown; + = active, no number. Most compounds without a hit are left out; they make up all but 0.44% or so of the library.

SMILES	YopH inh	RmlC RmlD mix	RmlCD artifact
CN(C)CCNC(=O)c1coc(=O)c(Br)c1	.	62	+
CCn1c(=N)c(C(N)=O)cc2c(=O)n3cccc(C)c3nc21	.	/	/
Cc1cc(C)n(-c2cc(N3CCN(C(=O)c4ccccc4C)CC3)ccc2[N+](=O)[O-])n1	.	.	/
Cc1nc2ccccc2cc1C(=O)O	.	.	/
Cc1cccc(NC2=C(Cl)C(=O)OC2NC(=O)c2ccccc2)c1 (stereo unspecified)	.	.	/
CN(C(=O)c1ccc(C#N)cc1)c1nnc(-c2ccccn2)s1	.	40.0	.
COC(=O)c1sc2nc(CN3CCN(c4ccc(OC)cc4)CC3)[nH]c(=O)c2c1C	.	/	/
CCCC(=O)OCCNc1cc(SCc2ccco2)c2nonc2c1[N+](=O)[O-]	.	/	/
COC(=O)C1N[C@@H]([C@@H](NC(=O)COc2ccccc2)C(=O)Nc2ccc(OC)cc2)SC1(C)C (stereo partly specified)	/	.	/
CCOC(=O)c1ccc(-c2ccc(CO)o2)cc1	.	62	+
CC(NC(=S)Nc1ccc(Cl)cc1)C(c1ccccc1)N1CCOCC1 (stereo unspecified)	.	/	/
CCOC(=O)CCCCCNC(=O)c1ccc(F)cc1F	/	.	/
CNC(=O)c1cc2c(s1)-c1ccccc1CC2	/	/	+
Cc1cccc(CCN2CCC(C(=O)c3ccc(NS(C)(=O)=O)cc3)CC2)n1	/	.	/
Nc1nc(N)c2nc(-c3ccccc3)c(N)nc2n1	.	119	+
CCOC(=O)CNc1c(-c2ccc(F)cc2)nc2cnccn12	.	50	+
CCOC(=O)CC(=O)CSc1nc2c(c(C)c1C#N)CCC2	.	/	/
COc1ccc(-c2cc(C(F)(F)F)n3nc(C(=O)Nc4cc(C)on4)cc3n2)cc1OC	.	/	/
COC(=O)/C(=C/Nc1cccc2ccccc12)[N+](=O)[O-]	.	158	+
CCOc1cc(-c2nc3ccccn3c2NCC2CCCO2)ccc1O (stereo unspecified)	.	.	/
Cc1ccc(-c2nc3ncccc3o2)cc1NC(=O)COc1ccccc1	.	.	/
Cc1cc(C)c(C#N)c(SCC(=O)CC(=O)OC(C)C)n1	.	55	+
Cc1ccc(C(=O)N/C(=C\c2ccco2)C(=O)NCCCn2ccnc2)cc1C	.	.	/
Cc1ccc2nc3c(cc(C#N)c(=O)n3CC3CCCO3)c(=O)n2c1 (stereo unspecified)	.	105	+
Cc1ccc2c(c1)c1ncnc(N3CCOCC3)c1n2C	.	/	+
SMILES	YopH inh	RmlC RmlD mix	RmlCD artifact
O=C1NC2(CCCC2)N=C1c1ccc(Cl)cc1	.	.	/
CC(NC(=O)c1ccccc1NC(=O)c1ccccc1)C(=O)N1CCOCC1 (stereo unspecified)	.	/	/
C/C=C/C=C\C(=O)Nc1cccc(C2=NOC3(C2)C[C@@H](C(N)=O)N(C(=O)c2cc([N+](=O)[O-])cc([N+](=O)[O-])c2)C3)c1 (stereo partly specified)	/	.	/
O=C(NCc1ccco1)C(c1ccccc1)N(C(=O)Cc1cccs1)c1ccccc1F (stereo unspecified)	.	.	/
O=C1OCC2OC(O)C(O)C(O)C2OC(=O)c2cc(O)c(O)c(O)c2-c2c(O)c(O)c3oc(=O)c4c(c(O)c(O)c5oc(=O)c2c3c54)-c2c1cc(O)c(O)c2O (stereo unspecified)	/	35.1	+
COc1ccc(-c2ccnc3c(C#N)cnn23)cc1	/	/	+
COc1ccc(N=CC2=C(Nc3ccc(OC)cc3)c3c(C)nn(-c4ccccn4)c3CC2)cc1	51	61	/
CC(C)N(C(=O)COC(=O)c1cc(Cl)cc(Cl)c1N)C(C)C	.	.	/
COCCNC(=O)c1c(N)n(CCC(C)C)c2nc3ccccc3nc12	.	.	/
CN(C(=O)c1ccncc1)c1nnc(-c2cccnc2)s1	.	/	/
Cc1cc2cc(CN(Cc3ccc4c(c3)OCO4)C(=O)c3ccco3)c(=O)[nH]c2cc1C	.	.	/
[O-]/[N+](=C\c1ccncc1)c1ccccc1	59	/	/
O=C(O)c1cc2c(s1)-c1ccccc1OC2	.	?	/
Cc1c(CN(C)C)c2c(n1C)C(=O)c1ccc(Br)cc1-2	.	.	/
Cc1ccc(CN2CC(C(=O)Nc3cccc(S(=O)(=O)N4CCCCC4)c3)CC2=O)cc1 (stereo unspecified)	.	/	/
CCOC(=O)COc1cc(=O)n(CC)c2ccccc12	52	.	/
CCNC(=O)NC(=O)COC(=O)c1ccccc1SCC(=O)NC(=O)NCC	.	+	+
COC(=O)c1cc2c(=O)n3ccccc3nc2n(C(C)C)c1=N	.	/	/
CCOC(=O)CC(=O)CSc1nc2c(cc1C#N)CCCCC2	.	.	/
CCc1nc(SCC(=O)O)c(C#N)cc1C	.	.	/
O=C(O)c1ccc(-c2nc3ccccc3[nH]2)cc1	.	/	.
O=C1CCC(=O)N1c1nc2nc(-c3ccccc3)cc(-c3ccccc3)n2n1	.	103	+
CC(Sc1nncs1)C(=O)Nc1ccc(Cl)cn1 (stereo unspecified)	.	/	/
CCOc1cccc(Nc2cc3n(c(=O)n2)CCc2cc(OC)c(OC)cc2-3)c1	.	.	/
CCOC(=O)c1sc(NC(=O)CSc2nc3c(cc2C#N)CCCCC3)c(C#N)c1C	.	.	/
SMILES	YopH inh	RmlC RmlD mix	RmlCD artifact
Cc1[nH]c2ccccc2c1C(=O)CSc1nc2ccccc2c(=O)n1CCCN1CCOCC1	.	.	/
Cc1cc(C)cc(NC(=O)NC2CCN(CC(=O)Nc3c(C)cc(C)cc3C)CC2)c1	.	/	/
Cc1ccc(S(=O)(=O)N[C@H](C(=O)Oc2ccc3c(C(F)(F)F)cc(=O)oc3c2)c2ccccc2)cc1	.	101	+
Cc1cc(C)c2c(c1)NC(c1cc3c(cc1Br)OCO3)C1CC=CC21 (stereo unspecified)	.	/	/
Cc1cccn2c(=O)c3cc(C#N)c(=NC(=O)c4ccncc4)n(CCCOC(C)C)c3nc12	.	?	/
O=C1C=CC(=O)C(C2=C3C(=O)N(CCc4ccccc4)CC(=O)N3CCC2)=C1	67	/	/
CC(=O)c1ccc(-c2nc3ccccc3n2C)o1	.	151	+
CN1CCN(CCCNC(=O)c2ccc3c(c2)N(Cc2ccccc2)CCS3)CC1	.	37.5	+
O=C(C1=C[C@@H](C2CCCCC2)C[C@@H](OCc2ccc(CO)cc2)O1)N1CCN(Cc2ccccc2)CC1	/	.	/
CC[C@H](C)/C=C(C)/C=C/C1=CC2=C(Cl)C(=O)[C@@](C)(OC(C)=O)C(=O)C2=CO1	/	.	/
CC(C)=CCc1cc2c(=O)c3c(O)c4c(cc3oc2c(O)c1O)OC(C)C4(C)C (stereo unspecified)	/	.	/
CN(C(=O)c1cccc(C#N)c1)c1nnc(-c2ccccn2)s1	.	36.5	+
O=C(Cc1ccc(Cl)cc1)Nc1ccc(SC(F)F)cc1	.	/	/
CC1CCN(c2ccc3c(c2)S(=O)(=O)c2ccccc2C3=O)CC1	/	.	/
CCN(CC)CCCN1C=C2C(=O)C(C)(OC(=O)C3CCCC3)C(=O)C=C2C=C1c1ccsc1 (stereo unspecified)	/	.	/
CC(C)OC(=O)CC(=O)CSc1nc2c(cc1C#N)CCCCC2	.	+	+
Cc1cc(-c2nc3ncccc3o2)ccc1N	.	69	+
N=C1CCCN1CC(=O)c1ccc(Br)cc1	.	/	/
CCCCNC(=O)c1cc2c(=O)n3cccc(C)c3nc2n(Cc2ccncc2)c1=N	.	89	+
C#Cc1ccc([C@H]2C=C(C(=O)Nc3ccccc3)O[C@@H](OCc3ccc(CO)cc3)C2)cc1	/	.	/
Cc1cc2nnc(SCC(=O)Nc3cccc(S(=O)(=O)N4CCOCC4)c3)n2c2ccccc12	.	/	/
